Results taken from PubChem BioAssay AID588496 (NMMLSC, 2011).
The other results are listed elsewhere or left out. Activity calls are given as the source filed them.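 How the source made its calls: active means compounds that dim the fluorescent label, raw bead signal shifting by over 33 units between lowest and highest dose; inactive means the rest.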

Experiment: quenchers of FAM-labeled RNA aptamer fluorescence, dose response, artefact control for GRK2 aptamer binding project, biochemical, powder set 1, flow cytometry (AID 588496)
Conditions: Bead-bound FAM RNA aptamer fluorescence quenching; MCF span: fluorescence change max-min concentration, stronger effect = higher value; fluorescence ratio to DMSO: at 11.1 µM, stronger effect = lower value

SMILES	MCF span	fluorescence ratio to DMSO
O=C(CCS(=O)(=O)c1ccc(Br)cc1)NCCc1ccc(Cl)cc1	3.2	99% (inactive)
COc1ccc(Cl)cc1NC(=O)CCS(=O)(=O)c1ccc(Br)cc1	-1.1	98% (inactive)
